# Results filed as inconclusive are left out. Calls of active or inactive are those of the source. Unless noted, calls come from the whole dose curve; as a rule, active = well fitted curve in the direction sought with a large enough effect; inconclusive = small, poorly fitted or top-dose-only effect, or another doubt; inactive = no such curve, though single readings can be large; an effect the other way counts as inactive or inconclusive.
# Experiments:
# [1] = qHTS profiling of the MIPE4 collection as inhibitors of Plasmodium falciparum (DD2) proliferation (AID 743345; call rule not given here); conditions: P. falciparum Dd2 in erythrocytes, SYBR Green DNA, 72 h; at 28.5 µM (top of the series) unless noted
# How it was run: (§1)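 Erythrocytes infected with P. falciparum (0.3% parasitemia, 2.5% hematocrit) incubated with compounds 72 h at 37 C, 5% CO2. Lysis with saponin/Triton buffer containing SYBR Green I, overnight at room temperature in the dark; DNA fluorescence (485/535 nm) normalised to 0.29 uM artemisinin and DMSO.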
# [2] = qHTS profiling of the MIPE4 collection as inhibitors of Plasmodium falciparum (DD2) proliferation (Rep 2) (AID 743346; call rule not given here); conditions: P. falciparum Dd2 in erythrocytes, SYBR Green DNA, 72 h; at 28.5 µM (top of the series) unless noted
# How it was run: as §1
# [3] = qHTS profiling of the MIPE4 collection as inhibitors of Plasmodium falciparum (HB3) proliferation (AID 743347; call rule not given here;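 note: plate controls were DMSO vehicle wells for no effect and artemisinin wells for full effect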); conditions: P. falciparum HB3 in erythrocytes, SYBR Green DNA, 72 h; at 28.5 µM (top of the series) unless noted
# How it was run: as §1
# [4] = High-throughput drug toxicity screening in the BPDCN cell line Gen2.2 (AID 1224824; call rule not given here;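 note: cells exposed to compounds for 48 h before reading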); conditions: Gen2.2 BPDCN cells; at 45.8 µM (top of the series) unless noted
# How it was run: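 Readout is ATP luminescence from Gen2.2 cells after two days of drug exposure in serum-containing medium at 37 °C. Values express percent activity, with vehicle defining full signal and 9.2 uM bortezomib defining zero.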
# [5] = High-throughput drug toxicity screening in the BPDCN cell line Cal-1 (AID 1224825; call rule not given here); conditions: Cal-1 BPDCN cell viability, qHTS; at 45.8 µM (top of the series) unless noted
# How it was run: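 Cal-1 cells, 500 per well in phenol-red-free RPMI with 10% FBS, exposed to compounds for 48 hours at 37C, 5% CO2. Viability read by CellTiter-Glo luminescence; percent activity normalized to DMSO (100%) and 9.2 uM bortezomib final (0%).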
# [6] = qHTS assay for measurement of the activity of small molecule inhibitors on Zika virus induced Caspase-3 activity in human iPSC derived neural progenitor cells (hNPCs) (AID 1224857); conditions: hNPCs ZIKV-induced caspase-3/7, Caspase-Glo luminescence, 6 h; series mostly up to 45.7 µM; note: % of control where 0% means no effect; nearly all actives have a fitted effect of over 65% in size
# How it was run: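 In medium with heparin 2 ug/ml and cyclopamine 2 uM, hNPCs (350 cells/well) received compound for one hour and then Zika virus at 2 FFU/cell; caspase activity was measured by Caspase-Glo 3/7 luminescence 6 h post-infection.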
# [7] = qHTS Screen of the MIPE 4.0 Collection Against Ewings Sarcoma (RDES) (AID 1259252); conditions: RD-ES Ewing sarcoma viability, CellTiter-Glo, 48 h; series mostly up to 45.8 µM; note: potency is the fitted concentration of half-maximal effect; nearly all actives have a fitted effect of over 35% in size
# How it was run: (§2)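 Log-phase cells in RPMI with 5% FBS attached for 4 h, then received compounds as a titration for 48 h at 37C, 5% CO2. Viability was read by CellTiter-Glo luminescence and normalized to DMSO and no-cell wells.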
# [8] = qHTS Screen of the MIPE 4.0 Collection Against Ewings Sarcoma (TC71) (AID 1259253); conditions: TC71 Ewing sarcoma viability, CellTiter-Glo, 48 h; series mostly up to 45.8 µM; note: nearly all actives have a fitted effect of over 40% in size; note: potency is the fitted concentration of half-maximal effect
# How it was run: as §2
# [9] = qHTS Screen of the MIPE 4.0 Collection Against Ewings Sarcoma (EW8) (AID 1259255); conditions: EW8 Ewing sarcoma viability, CellTiter-Glo, 48 h; series mostly up to 45.8 µM; note: nearly all actives have a fitted effect of over 35% in size; note: potency is the fitted concentration of half-maximal effect;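 for viability: 100% = DMSO-treated cells and 0% = medium-only wells without cells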
# How it was run: as §2
# [10] = qHTS Screen of the MIPE 4.0 Collection Against Ewings Sarcoma (TC32) (AID 1259256); conditions: TC32 Ewing sarcoma viability, CellTiter-Glo, 48 h; series mostly up to 45.8 µM; note: nearly all actives have a fitted effect of over 45% in size; note: potency is the fitted concentration of half-maximal effect
# How it was run: as §2
# [11] = qHTS profiling for inhibitors of Plasmodium falciparum (3D7) proliferation (AID 743322; call rule not given here;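 note: infected erythrocytes exposed to compound for 72 h before lysis; 100% = DMSO vehicle wells and 0% = 0.29 µM artemisinin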); conditions: P. falciparum 3D7 proliferation; at 28.7 µM (top of the series)
# How it was run: as §1
# [12] = qHTS profiling for inhibitors of Plasmodium falciparum (DD2) proliferation (AID 743323; call rule not given here); conditions: lower = more inhibition; at 28.7 µM (top of the series)
# How it was run: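 1536-well qHTS; infected RBCs 0.3% parasitemia/2.5% Hct final; cpd 72 h 37 C 5% CO2; lysis buffer + SYBR Green I, o/n RT dark; FI 485/535; norm. to 0.29 uM artemisinin and DMSO, plate-stack corrected.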
# [13] = qHTS profiling for inhibitors of Plasmodium falciparum (HB3) proliferation (AID 743324); conditions: Plasmodium falciparum HB3 blood-stage proliferation; at 28.7 µM (top of the series);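 note: 100% = DMSO vehicle wells and 0% = artemisinin-treated control wells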
# How it was run: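 P. falciparum HB3 grown in erythrocytes (0.3% parasitemia, 2.5% hematocrit final) with compound for 72 h at 37 C, 5% CO2. Parasite DNA detected by SYBR Green after saponin/triton lysis overnight; normalized to 0.29 uM artemisinin and DMSO.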
# [14] = qHTS profiling of the MIPE4 collection as inhibitors of Plasmodium falciparum (3D7) proliferation (AID 743344; call rule not given here;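 note: scaled between DMSO vehicle wells and 0.29 µM artemisinin as full inhibition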); conditions: P. falciparum 3D7 in erythrocytes, SYBR Green DNA fluorescence, 72 h; at 28.5 µM (top of the series) unless noted
# How it was run: as §1
# [15] = qHTS assay for measurement of the activity of small molecule inhibitors on Zika virus induced Caspase-3 activity in human astrocytoma cells (AID 1224859); conditions: SNB-19 ZIKV-induced caspase-3/7, luminescence, 6 h; series mostly up to 45.7 µM;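 note: plate controls were ZIKV-infected untreated cells for no effect and uninfected cells for full effect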
# How it was run: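 A cell-based luminescent caspase-3/7 assay used SNB-19 cells infected with ZIKV (2 FFU/cell) for 6 h following 1 h compound pretreatment.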
# [16] = Identifying Small Molecule Inhibitors of Pancreatic Cancer Stem Cells (SN12C, Adherent) (AID 1259358); conditions: viability/growth inhibition; series mostly up to 46.1 µM;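 note: cell survival measured after 48 h of compound exposure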; note: potency is the fitted concentration of half-maximal effect
# How it was run: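 Spheroids grown 14 days in stem cell media on hydrogel-coated nonadherent plates; 2D lines seeded directly. Compounds added after 4 h attachment, 48 h at 37C, 5% CO2; CellTiter-Glo luminescence normalized to DMSO (no inhibition) and no-cell wells (full inhibition).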
# [17] = Identifying Small Molecule Inhibitors of Pancreatic Cancer Stem Cells (Panc1, Spheroid) (AID 1259359); conditions: Panc1 spheroid cancer stem cell viability; series mostly up to 46.1 µM;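 note: potency is the fitted concentration of half-maximal effect; compound exposure lasted 48 h before reading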
# How it was run: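 Spheroids grown 14 days in stem cell media on nonadherent hydrogel before screening; cells attached 4 h, then compound exposure 48 h at 37C, 5% CO2. CellTiter-Glo luminescence normalized to DMSO (no inhibition) and no-cell wells (full inhibition).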
# [18] = qHTS assay to identify small molecule inhibitors of chordoma cells - UCH-1 (AID 1259355); conditions: UCH-1 chordoma viability, CellTiter-Glo, 48 h, combination, with auranofin plus four topoisomerase inhibitors; series mostly up to 46.1 µM; note: % is set by controls: 0 for no effect and ±100 for the full control effect; nearly all actives have a fitted effect of over 55% in size
# How it was run: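 Cells (800/well) were seeded and left overnight at 37 C, 5% CO2, then treated with drugs at 15 concentrations plus a combination mix of auranofin, camptothecin, doxorubicin, rubitecan and topotecan. Viability after 48hr was read by CellTiter-Glo luminescence.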
# [19] = qHTS assay to identify small molecule inhibitors of chordoma cells - UCH-2 (AID 1259356); conditions: UCH-2 chordoma viability, CellTiter-Glo ATP luminescence, 48 h; series mostly up to 46.1 µM; note: % is set by controls: 0 for no effect and ±100 for the full control effect
# [20] = Identifying Small Molecule Inhibitors of Pancreatic Cancer Stem Cells (A2780, Spheroid) (AID 1259357); conditions: Potency: A2780 spheroid viability; series mostly up to 46.1 µM; note: potency is the fitted concentration of half-maximal effect;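 note: spheroids pre-formed over 14 days in stem cell medium on hydrogel; compound exposure lasted 48 h before the ATP luminescence read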
# How it was run: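 Pre-formed 14-day tumor spheroids or adherent cells dosed and incubated 48 h, 37C, 5% CO2. Viability assessed by CellTiter-Glo.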
SMILES,"parasite growth remaining, % of DMSO control (lower = more inhibition) [1] [%]","parasite growth, % of control (lower = inhibition) [2] [%]","growth, % of control [3] [%]","cell viability, % of control (lower = more cytotoxic) [4] [%]",viability (% of control) [5] [%],Potency [6],Potency [7],Potency [8],Potency [9],Potency [10],remaining parasite growth % (stronger effect = lower value) [11] [%],"activity, percent of control [12] [%]","remaining proliferation (% of control), lower = more inhibition [13] [%]","parasite growth, % of DMSO control [14] [%]",Potency [15],Potency [16],Potency [17],Potency [18],outcome [19],Potency [20]
CNC(=O)c1ccccc1Nc1nc(Nc2ccc(N3CCOCC3)cc2OC)ncc1Cl,10.3,22.9,7.48,18.7,7.05,inactive,11800 nM (active),1320 nM (active),1480 nM (active),662 nM (active),,,,,,,,,,
O=C(O)c1ccc2c(c1)nc(Nc1cccc(Cl)c1)c1ccncc12,,9.96,4.4,84.5,72.1,inactive,,4690 nM (active),7430 nM (active),5900 nM (active),9.86,12.2,-0.0167,6.23,inactive,,,,,
COC(=O)c1ccc2c(C(=Nc3ccc(N(C)C(=O)CN4CCN(C)CC4)cc3)c3ccccc3)c(O)[nH]c2c1,6.24,13.4,5.35,213,71.4,inactive,,743 nM (active),3320 nM (active),1480 nM (active),0.245,0.784,0.135,6.36,inactive,18700 nM (active),13200 nM (active),,,
C[C@@H]1CN(CC(=O)Nc2ccc3c(c2)Cc2cccc(-c4cc(=O)cc(N5CCOCC5)o4)c2S3)C[C@H](C)O1,20.9,,2.59,11.9,13.3,inactive,,20900 nM (active),23500 nM (active),18700 nM (active),-0.753,3.61,-0.663,7.08,inactive,inactive,,,,
Cc1nc2ccc(CN(C)c3ccc(C(=O)N[C@@H](CCC(=O)O)C(=O)O)s3)cc2c(=O)[nH]1,106,54.1,424,185,32.8,inactive,16.6 nM (active),20.9 nM (active),26.4 nM (active),33.2 nM (active),,,,,,,,inactive,inactive,
Nc1cc(C(F)(F)F)c(-c2cc(N3CCOCC3)nc(N3CCOCC3)n2)cn1,,41.5,18.9,9.37,11.1,inactive,372 nM (active),1050 nM (active),590 nM (active),264 nM (active),90.8,69.9,58.8,19.5,,,833 nM (active),,,1480 nM (active)
C=CCn1c(=O)c2cnc(Nc3ccc(N4CCN(C)CC4)cc3)nc2n1-c1cccc(C(C)(C)O)n1,13.2,21.2,16.5,169,16.4,inactive,,332 nM (active),83.3 nM (active),372 nM (active),11.1,6.29,,13.4,inactive,,418 nM (active),,,
CN1CCN(c2cc(C(=O)Nc3ccc4c(c3)-c3c(c(C(N)=O)nn3-c3ccc(F)cc3)CC4)c(Cl)cn2)CC1,7.41,16.2,3.51,5.17,3.02,inactive,,4180 nM (active),20900 nM (active),13200 nM (active),-2.46,0.473,-0.224,4.93,inactive,,23500 nM (active),,,
COc1ccc(-n2nc(C(N)=O)c3c2C(=O)N(c2ccc(N4CCCCC4=O)cc2)CC3)cc1,82.6,,83.4,150,104,inactive,,inactive,inactive,inactive,,,,53.4,inactive,,,,,
C=CC(=O)N1CCC[C@@H](n2nc(-c3ccc(Oc4ccccc4)cc3)c3c(N)ncnc32)C1,,,,43.2,6.59,inactive,20900 nM (active),29600 nM (active),23500 nM (active),18700 nM (active),,,,,,,,,,inactive
Cc1[nH]nc2ccc(-c3cncc(OC[C@@H](N)Cc4ccccc4)c3)cc12,38,20.4,8.27,7.91,3.31,inactive,,1480 nM (active),833 nM (active),2960 nM (active),30.1,14.2,17.9,19.3,inactive,7430 nM (active),9350 nM (active),,,

# Source: PubChem BioAssay (NCATS)
